Laboratory results reported in PubChem BioAssay AID2391 (Southern Research Specialized Biocontainment Screening …, 2010).
Screen size: about 310,000 compounds; about 410 (0.13%) were called active. About 2% were inconclusive and are not listed. No rule for the calls is given here. These entries were drawn from the full list. Measured potencies and affinities stand elsewhere.

Test: inhibition of RSV-induced cytopathic effect – HEp-2 cells, primary 10 µM value included (AID 2391)
Settings: at 10 µM, stronger effect = higher value

CPE inhibition, inactive:
O=C(OC(C(=O)NC1CCCC1)c1ccccc1F)c1ccco1 (stereo not drawn) 0.45%, Nc1cc(=O)[nH]c(SCC(=O)N2N=C(c3ccc(Cl)cc3)CC2c2ccco2)n1 (stereo not drawn) 7.31%, CCn1c(=O)n(CC(=O)Nc2ccc(F)cc2)c(=O)c2ccccc21 2.36%, CC(=O)OC[C@H]1O[C@@H](Sc2cccc3cccnc23)[C@H](OC(C)=O)[C@@H](OC(C)=O)[C@@H]1OC(C)=O 1.39%, O=C(NC1CC2CCCC(C1)N2C(=O)Nc1ccccc1)C1CC1 (stereo not drawn) 1.59%, O=C(COC(=O)/C=C/c1ccc(C(F)(F)F)cc1)NCC1CCCO1 (stereo not drawn) -1.68%, Cc1sc2nc3c(C(=O)N4CCCC4)cc(C(=O)c4ccccc4O)cn3c(=O)c2c1C 1.18%, CCOC(=O)c1sc2nc3c(SCC(=O)O)cc(C(=O)c4ccccc4O)cn3c(=O)c2c1C 11.9%, O=C(Nc1ccncc1)c1c(Cl)cccc1Cl 0%, Cc1c(C)c2c(OCC(=O)N3CCC[C@H]3C(=O)O)cc3c(c2oc1=O)CCC(C)(C)O3 0.96%, O=C(Nc1ccc(Cl)c(C(F)(F)F)c1)[C@@H]1CC=C[C@@H]2CCN(Cc3ccc(Cl)c(Cl)c3)C(=O)[C@@H]21 7.28%, O=C(Nc1ccc(Cl)c(C(F)(F)F)c1)[C@@H]1CC=C[C@@H]2CCN(Cc3ccccc3)C(=O)[C@@H]21 2.53%, COc1ccc(OC)c(Nc2nc3nonc3nc2N2CCCCC2)c1 1.59%, O=C(Cc1cccc2ccccc12)Nc1ccc(O)cc1C(=O)O 2.4%, COc1ccccc1NC(=O)COc1ccc2ccccc2c1 4.1%, COc1cc(NC(=O)CCCOc2ccc(Cl)cc2Cl)c(C(=O)O)cc1OC 6.77%, O=C(Cc1ccccc1C(=O)O)Nc1cccc2ccccc12 1.4%, O=C(CCCOc1ccc(Cl)cc1Cl)Nc1ccc(O)cc1C(=O)O 0.3%, O=C(COc1ccc2ccccc2c1)Nc1cccc(C(=O)Nc2ccccc2C(=O)O)c1 20.8%, Cc1ccc(Cl)cc1N(C(=O)c1csnn1)C(C(=O)NC1CCCC1)c1ccco1 (stereo not drawn) 1.87%, O=C(CN1C(=O)NC2(CCCCCC2)C1=O)Nc1ccc2c(c1)CCC2 2.7%, O=C(NCC(c1ccco1)N1CCCCC1)c1ccc(NS(=O)(=O)c2ccc(F)cc2)cc1 (stereo not drawn) 3.02%, COc1ccc(-c2noc(CN3CCN(c4ccccc4)CC3)n2)cc1 -0.23%, Cc1cccc(NC(=O)c2ccc(S(=O)(=O)N3CCCC3)cc2)c1C 1.87%, CC(OC(=O)c1cccn1C)C(=O)Nc1ccc2c(c1)OCO2 (stereo not drawn) 2.62%, CCN(CC(=O)Nc1ccc(Br)cc1)C(=O)c1nc2nc(C)cc(C)n2n1 1.87%, COC(=O)c1cccc(NC(=O)c2ccc3c(c2)C(=O)N(C(C)(C)C)C3=O)c1 9.97%, CC(C)(C)N1C(=O)c2ccc(C(=O)Nc3cc(C(=O)O)cc(C(=O)O)c3)cc2C1=O 0.7%, CCCOC(=O)Cn1cnc2scc(-c3ccc(C)cc3)c2c1=O 0.39%, COc1ccc(N=C2C(=Nc3ccc(OC)cc3)N(c3ccc(OC)cc3)C(=S)N2c2ccccc2)cc1 0.02%, COc1ccc(N=C2C(=Nc3ccc(OC)cc3)N(c3ccc(OC)cc3)C(=S)N2C)cc1 0.37%, Cc1cc(OC(C(=O)O)c2ccccc2)c2c(C)c(Cc3ccccc3)c(=O)oc2c1 (stereo not drawn) 11.6%, Cc1cc(O)c2c(C)c(CC(=O)N3CCN(C(=O)C4COc5ccccc5O4)CC3)c(=O)oc2c1 (stereo not drawn) 6.34%, Cc1coc2c1c(C)cc1oc(=O)c(Cc3ccccc3)c(C)c12 1.6%, CCOC(=O)Cc1c(C)c2ccc(N(CC)CC)cc2oc1=O 57.9%, Cc1c(CC(=O)N2CCN(C(=O)C3COc4ccccc4O3)CC2)c(=O)oc2cc(O)ccc12 (stereo not drawn) 0.83%, COC(=O)Cc1c(C)c2c(O)cc(C)cc2oc1=O 6.65%, C=CCN(CC(=O)Nc1c(C)cccc1CC)C(=O)SCCC 0.77%, Cc1[nH]c(C)c(S(=O)(=O)Nc2ccc(OC(F)(F)F)cc2)c1C(=O)N1CCCCC1 1.31%, C#CCOc1nc2c(c(=O)n(C)c(=O)n2C)n1Cc1ccccc1 6.97%, CCc1ccc(-c2cc(C(=O)N3N=C(C(F)F)CC3(O)C(F)F)c3ccccc3n2)cc1 (stereo not drawn) -3.61%, CC1c2cc3c(cc2CCN1C(=O)c1cccc(F)c1)OCCCO3 (stereo not drawn) 2.63%, CCCCc1ncc(CN2CCC(n3nccc3NC(=O)c3ccccc3Cl)CC2)[nH]1 0.19%, O=C(O)c1cc(-c2ccc(/C=C3\NC(=O)N(c4ccccc4)C3=O)o2)ccc1Cl 4.99%, Cc1ccc(N2NC(=O)/C(=C/c3ccc(-c4ccc(Cl)c(C(=O)O)c4)o3)C2=O)cc1 0.38%, Cc1cccnc1NC(=O)c1ccc(OCc2c(C)noc2C)cc1 1.6%, CCOc1ncccc1C(=O)Nc1nc(C(C)(C)C)cs1 0.68%, CC(C)(C)c1csc(NC(=O)c2cccnc2Cl)n1 1.36%, COc1ccc(CC2(CO)CCN(Cc3ccc(OC(F)(F)F)cc3)CC2)cc1 13.9%, COc1ccccc1NC(=O)Nc1nc(CC(=O)Nc2ccc(OC)c(OC)c2)cs1 -1.37%, Cc1cc(OCc2cc(C(=O)N(C)CCOc3ccccc3)no2)cc(C)c1Cl 13.7%, COc1ccc(CNC(=O)C2CCN(S(=O)(=O)c3cccc4nonc34)CC2)cc1 0.73%, COc1ccccc1CNC(=O)C1CCCN(S(=O)(=O)c2cccc3nonc23)C1 (stereo not drawn) 0.88%, O=C(NCc1ccc(Cl)cc1)C1CCN(S(=O)(=O)c2cccc3nonc23)CC1 5.35%, O=C(NCc1ccccc1Cl)C1CCCN(S(=O)(=O)c2cccc3nonc23)C1 (stereo not drawn) 0.66%, O=C(NNC(=O)C12CC3CC(CC(C3)C1)C2)c1ccccn1 1.78%, C/C(CC(=O)Nc1cc(C)ccn1)=N\NC(=O)C(=O)NC(C)C -0.96%, CC(=O)C1[C@H](N(C)C)CC2C3CC=C4CC(O)CC[C@]4(C)C3CC[C@@]21C (stereo partly drawn) 0.54%, CC12CCC(O)CC1=CCC1C2CCC2(C)C1CCC21CCC(=O)O1 (stereo not drawn) 7.71%, CCN(CC)S(=O)(=O)c1ccc(N2C(=O)CC2(/C=C/c2ccccc2)C(=O)NC2CCCC2)cc1 (stereo not drawn) 4.54%, Cc1c(Cl)ccc2c(C(=O)NCCCn3nccc3C)cc(-c3ccccn3)nc12 13.8%, Cc1nnc(NC(=O)CSc2ccc(-c3cccnc3)nn2)s1 2.73%, Cc1nnc(OCc2nc3ccccc3n2C)c2ccccc12 6.77%, Cn1c(COc2nnc(-c3ccc(Cl)cc3)c3ccccc23)nc2ccccc21 5.55%, CCC(CC)c1nnc(NC(=O)c2c(C)nn(Cc3ccccc3Cl)c2C)s1 10.8%, CC(=O)Nc1ccc(NC(=O)c2c(C)nn(Cc3ccccc3Cl)c2C)cc1 1.12%, COc1ccc(-c2nc(N=Nc3ccc(O)cc3)n[nH]2)cc1 9.37%, CN(C)S(=O)(=O)c1cc(NC(=O)CN2CCN(c3ccc(O)cc3)CC2)ccc1Cl 0.75%, COc1cccc(-c2cc3nc(-c4ccccc4)cc(N4CCCC(O)C4)n3n2)c1 (stereo not drawn) 14.1%, OC1CCN(c2cc(-c3ccccc3)nc3cc(-c4ccc(F)cc4)nn23)CC1 5.15%, C=CCOC(=O)C(C#N)c1nc2ccccc2nc1N1CCN(c2ccccc2OC)CC1 (stereo not drawn) 0.49%, CC(=O)Nc1ccc2[nH]ccc2c1 -0.73%, C/C(=N\O)c1ccc2[nH]ccc2c1 5.17%, COc1ccc(OC)c(NC(=O)c2cccc(S(=O)(=O)N(Cc3ccccc3)c3ccccc3OC)c2)c1 2.42%, Cc1nc2ccc(N=NC3=C(O)CC(C)(C)CC3=O)cc2s1 2.75%, COc1ccccc1OCCn1cc(C=O)c2ccccc21 -0.05%, COC(=O)C(Cc1c[nH]c2ccccc12)NC(=O)c1cccs1 (stereo not drawn) 1.21%, O=C(NC(Cc1c[nH]c2ccccc12)C(=O)N/N=C/c1cccc2ccccc12)c1cccs1 (stereo not drawn) 18.5%, O=C(Nc1ccc(F)c([N+](=O)[O-])c1)c1cccs1 4.17%, O=C(NC(Cc1c[nH]c2ccccc12)C(=O)N/N=C/c1ccc(Br)cc1)c1cccs1 (stereo not drawn) -2.58%, O=C(NC(Cc1c[nH]c2ccccc12)C(=O)O)c1cccs1 (stereo not drawn) -1.85%, O=C(NC(Cc1c[nH]c2ccccc12)C(=O)N1CCOCC1)c1cccs1 (stereo not drawn) -0.02%, CC1(C)CC(=O)c2cc(C(=O)NC3CCSC3=O)c(=O)n(-c3ccc(Cl)cc3)c2C1 (stereo not drawn) 0.72%, O=S(=O)(Nc1ccccc1)c1cccc2nsnc12 1.2%, CCc1ccc(N2CC(C(=O)OCC(=O)NNC(=O)c3ccccc3)CC2=O)cc1 (stereo not drawn) 1.46%, COc1cccc(NC(=O)C(NCC(C)(C)CN(C)C)c2ccccc2)c1 (stereo not drawn) 1.08%, CC1(C)Cc2cccc(C(=O)Nc3ccc(Cl)cc3)c2O1 13.1%, CC1CCN(C(=O)COC(=O)Cc2c[nH]c3ccccc23)CC1 -0.07%
